Structures are written as SMILES. Unmarked numbers belong to inactive results.

The nature of the experiment: plasmodial surface anion channel blockers, osmotic lysis – cell-based, P. falciparum Indochina, OD700, 18 h, primary screen (AID 1157). The note with it: P. falciparum Indochina infected erythrocytes, osmotic lysis OD700, 18 h; higher = more signal, called active from +8 up or from −8 down.
`CC1CC/C=C\[C@H]2OC34C=CCN(C(C)C)C(=O)[C@H]3N(CCO)C(=O)[C@@H]4C2C(=O)O1` (stereo partly specified): the z-score is 0.112.

Turning to `C=C(/C(=C/C[C@H](OC(=O)c1ccncc1)c1ccc(CO)o1)c1cnc2ccccc2c1)C(C)C`, the z-score was 0.528.

In the case of `Cc1ccc(F)cc1S(=O)(=O)N[C@@H]1CCN(Cc2ccc(Br)cc2)C1`, the z-score is 0.55.

On to `CN1C2C=C(CCCO)C(C3C(=O)N(C(N)=O)C(=O)C32)C1C1CC1` (stereo unspecified), for which the z-score is -0.0366.

For `Cc1ccc(S[C@]2(C(=O)O)CC(=O)N(C3CCCCC3)[C@@H]2c2ccc(CO)cc2I)cc1`, the z-score was 0.99.

Regarding `COCCOC(=O)N1C(=O)[C@@]2(c3cc(C#CC4(O)CCCCCC4)ccc31)[C@H](C(=O)N1CCc3cc(OC)c(OC)cc3C1)[C@H]1C(=O)O[C@H](c3ccccc3)[C@H](c3ccccc3)N1[C@@H]2c1ccc(OCCO)cc1`, the z-score was 1.64.

As to `COC(=O)[C@@]1(Cc2ccc(OC)cc2)[C@H]2c3cc(C(=O)N4CCCC4)n(CCc4c[nH]c5ccc(O)cc45)c3C[C@H]2CN1C(=O)c1ccccc1`, the z-score was 1.11.

On to `CN(C)C(=O)[C@]1(CCC(=O)OC(C)(C)C)N=C(c2ccc(OCCCO)cc2)O[C@@H]1c1ccccc1CN=[N+]=[N-]`, for which the z-score is 3.77.

With `CCOC(=O)C1=CC[C@@H](c2ccccc2)N(S(=O)(=O)c2ccc(C)cc2)[C@H]1c1ccccc1`, the z-score was 0.24.

For `NC(=O)[C@H]1[C@@H]2C(=O)O[C@@H](c3ccccc3)[C@@H](c3ccccc3)N2[C@@H](c2ccc(OCCO)cc2)[C@]12C(=O)Nc1ccc(C#CCCO)cc12`, the z-score is 0.466.

Regarding `CCCCCCCCCC(O)C1C=CC2C(=O)N(c3ccccc3)C(=O)C2N1Nc1cc(OC)c(OC)c(OC)c1` (stereo unspecified), the z-score is -0.449.

For the compound `COc1cc(OC)c(C(O)C2C=CC3C(=O)N(Cc4ccccc4)C(=O)C3N2n2cnnc2)cc1Br` (stereo unspecified), the z-score was -2.29.

For `O=C1O[C@@H](c2ccccc2)[C@@H](c2ccccc2)N2[C@@H](c3ccc(OCCO)cc3)[C@]3(C(=O)Nc4ccc(C#CC5=CCCCC5)cc43)[C@@H](C(=O)NC[C@H](O)c3ccccc3)[C@H]12`, the z-score is 0.381.

Turning to `CC(C)[Si](C#CCCCC#N)(O[C@H](c1ccccc1)c1cn(Cc2ccccc2)nn1)C(C)C`, the z-score was 0.137.

`CC1=C2[C@@H](CCc3ccccc3)OB(O)C[C@@H]2[C@@H]2C(=O)N(C)C(=O)[C@@H]2C1`: the z-score is 0.255.

On to `COc1ccc([Si](C)(C)[C@H]2[C@H](CC(=O)N(CCO)Cc3ccccc3)O[C@@]3(C(=O)N(C)c4c(Br)cc(C)cc43)[C@@H]2C)cc1`, for which the z-score is 1.11.

Regarding `C=CC[C@@]1(C(=O)NCCCOC)N=C(c2ccc(OCCCO)cc2)O[C@@H]1c1ccccc1N=[N+]=[N-]`, the z-score was 2.16.

For `COC(=O)C(CC#Cc1ccc2c(c1)[C@]1(C(=O)N2)[C@H](c2ccc(O)cc2)N2[C@H](c3ccccc3)[C@H](c3ccccc3)OC(=O)[C@H]2[C@@H]1C(=O)NC[C@H](O)c1ccccc1)C(=O)OC`, the z-score was -0.154.

Turning to `COc1ccc([Si](C)(C)[C@H]2[C@H](CC(=O)N3Cc4ccccc4C[C@H]3CO)O[C@@]3(C(=O)N(Cc4ccc(N5CCOC5=O)cc4)c4ccccc43)[C@@H]2C)cc1`, the z-score was 0.82.

On to `COC(=O)c1c(CC[C@@H](CO)NC(=O)N[C@@H](C)Cn2cc(-c3ccccn3)nn2)oc(C(C)=O)c1C(=O)OC`, for which the z-score was -1.08.

For the compound `COCC(=C=CC[C@H](O)c1ccc(OCCO)cc1)CCO`, the z-score is 0.381.

For the compound `N[C@@H](Cc1ccccc1)C(=O)NCc1cn(Cc2ccccc2)nn1`, the z-score is -0.0074.

For the compound `CCOC(=O)C[C@H]1[C@H](OC(=O)Cc2ccc3c(c2)OCO3)[C@@H](NC(=O)c2ccc3ccccc3n2)c2cc(OCCCO)ccc2N1C(=O)c1ccccc1`, the z-score is 0.308.

With `CC(CO)N1C(=O)[C@]2(C)C3C(=O)OCCC/C=C\[C@H]3OC23C=CCN(c2ccc(Cl)cc2)C(=O)[C@@H]13` (stereo partly specified), the z-score was 0.5.

Take `CC(=O)NCCCC[C@@H]1NC(=O)[C@@H]2C[C@H](C(=O)NCCCCCN)[C@H](c3ccc(O)cc3)N2C1=O`: the z-score was 0.301.

For the compound `COC(=O)[C@@]1(Cc2ccccc2)[C@H]2c3cc(C(=O)N(C)C)n(Cc4ccc(C)o4)c3C[C@H]2CN1C(=O)c1ccccc1`, the z-score is -1.54.
